Results on 39 compounds are retold here after PubChem BioAssay (EPA / NIEHS).

Where “and” joins values, the source holds several entries; their conditions need not be identical. Equal values may be shown once. Some compounds were tested as several samples or in several runs, with calls that do not always agree. Calls of active or inactive are those of the source. Rule for the calls: active = hit-call score of the fitted dose curve at least 0.9, where 1 is the maximum; inactive = score below 0.9.

Read-out in the assay: Monokine induced gamma interferon (MIG), CXCL9 (gene 4283)
The assay can be described thus: BSK_BE3C_MIG: BioMAP Diversity Plus: BE3C Assay for Monokine induced gamma interferon (MIG) Biomarker Activity (AID 2283035). The settings on record: primary human bronchial epithelial cells; actives raise or lower the signal. The method, then: BSK_BE3C is a cell-based, multiplexed-readout assay that uses bronchial epithelial cell, a human lung primary cell, with measurements taken at 24 hours after chemical dosing in a 96-well plate.BSK_BE3C_MIG is an assay component measured in the BSK_BE3C assay. It measures MIG antibody related to regulation of gene expression using ELISA technology.Data from the assay component BSK_BE3C_MIG was analyzed into 1 assay endpoint. This assay endpoint, BSK_BE3C_MIG, was analyzed with bidirectional fitting relative to DMSO as the negative control and baseline of activity. Using a type of binding reporter, gain or loss-of-signal activity can be used to understand changes in the signaling as they relate to the gene CXCL9. Furthermore, this assay endpoint can be referred to as a primary readout, because this assay has produced multiple assay endpoints where this one serves a signaling function. To generalize the intended target to other relatable targets, this assay endpoint is annotated to the cytokine intended target family, where the subfamily is chemotactic factor.
The levels of cell surface (or secreted, indicated by the prefix "s") biomarker endpoints were measured by ELISA. Overt cytotoxicity to cells in confluent adherent cultures (all systems other than the BT system) was assessed by measuring total protein levels using sulforhodamine B (SRB) staining in parallel cultures at the time of biomarker measurements, indicated as SRB endpoints. For proliferation assays for adherent cell types, individual cell types are cultured at sub-confluence and relative cell numbers quantified by SRB staining at time points optimized for each system (48 h: 3C and CASM3C systems; 72 h: BT and HDF3CGF systems; 96 h: SAg system). SRB was performed by staining cells with 0.1% SRB after fixation with 10% TCA and reading wells at 560 nm.Viability and proliferation of PBMC (T cells) was quantified by Alamar Blue reduction for the SAg and BT systems. For PBMC viability (referred to as PBMC Cytotoxicity within the assay endpoint names), cells were plated (75,000/well in a 96-well plate) and then chemical samples added for 1 h before addition of activators, SEB and TSST-1 (20 ng/mL final concentration each). Cells were incubated for 90 h. Then, Alamar Blue (20 uL/well) (Invitrogen, Cat DAL1100) was added for 6 h, and the plates were read with a fluorescence microplate reader at 546/580 nm (excitation/emission). For PBMC proliferation, cells were plated and activated as above but incubated for only 16 h prior to addition of Alamar Blue. Plates were read after 6 h.
For `CCc1ccc(CCOc2ccc(CC3SC(=O)NC3=O)cc2)nc1` (stereo not given), the outcome was inactive.

Turning to `CCN(CC)CCNc1ccc(CNC=O)c2sc3ccc(OC)cc3c(=O)c12`, the result was inactive.

On to `OC1CCCCC1`, for which the result was inactive.

For the compound `c1ccc2c(c1)Cc1ccccc1-2`, the result was inactive.

As to `O=C(OCCOCCOC(=O)c1ccccc1)c1ccccc1`, the result was inactive.

`CC(C)(C)CC(C)(C)c1ccc(O)c(-n2nc3ccccc3n2)c1`: the outcome was inactive.

On to `Nc1cccc2c(N)cccc12`, for which the outcome was inactive.

Regarding `CCCCCCCCCCCCCCCS(=O)(=O)Oc1ccccc1`, the outcome was inactive.

In the case of `O=[N+]([O-])c1ccc(O)cc1`, the outcome was inactive.

Turning to `O=c1c(-c2ccc(O)cc2)coc2cc(O)ccc12`, the outcome was inactive.

As to `OCCC(F)(F)C(F)(F)C(F)(F)C(F)(F)C(F)(F)C(F)(F)C(F)(F)C(F)(F)F`, the result was inactive; the AC50 is 33.5 µM (active) and 28.7 µM (active).

Regarding `CCOC(=O)CC(O)(CC(=O)OCC)C(=O)OCC`, the result was inactive.

Regarding `CC(C)(C)c1cccc(C(C)(C)C)c1O`, the result was inactive.

Regarding `CC(C)(C)c1ccc(O)c(C(C)(C)C)c1`, the concentration at half-maximal activity (AC50) was 36.1 µM (active).

`CCCCCCCC(=O)O`: the outcome was inactive.

With `Oc1cc2ccccc2c2ccccc12`, the AC50 was 28.8 µM (active).

Turning to `CC(C)(C)c1cc(C(C)(C)C)c(O)c(C(C)(C)C)c1`, the result was inactive.

Consider `CC1=C(/C=C/C(C)=C/C=C/C(C)=C/C(=O)O)C(C)(C)CCC1`, for which the outcome was inactive.

Regarding `CCCOc1sc(C(=O)N2CCC(c3cc(CN)ccc3F)CC2)c(C)c1Br`, the concentration at half-maximal activity (AC50) is 10.2 µM (active).

In the case of `c1ccc2c(c1)ccc1ccccc12`, the outcome was inactive.

Regarding `OC1CCC(C2CCCCC2)CC1` (stereo not given), the result was inactive.

Consider `CCCCCCCCC(=O)O`, for which the outcome was inactive.

`CC#C[C@]1(O)CC[C@H]2[C@@H]3CCC4=CC(=O)CCC4=C3[C@@H](c3ccc(N(C)C)cc3)C[C@@]21C`: the result was inactive.

As to `CCCCOCCO`, the result was inactive.

As for `CCC(C)(C)C1CCC(O)CC1` (stereo not given), the outcome was inactive.

In the case of `c1ccc2cc3c(ccc4ccccc43)cc2c1`, the result was inactive.

For the compound `ClC1=C(Cl)C(Cl)(Cl)C(Cl)=C1Cl`, the AC50 was 10.1 µM (active).

As for `CN1CCC[C@H]1c1cccnc1`, the result was inactive.

As to `COc1ccc([N+](=O)[O-])cc1N`, the outcome was inactive.

Turning to `COC(=O)CCCCC(=O)OC`, the outcome was inactive.

For `CCCOC(=O)c1ccc(O)cc1`, the result was inactive.

For the compound `COCC(C)O` (stereo not given), the result was inactive.

Regarding `NC(=O)N(O)[C@@H]1C=C[C@H](Oc2cccc(Oc3ccc(F)cc3)c2)C1`, the result was inactive.

Consider `COCC(C)OCC(C)O` (stereo not given), for which the outcome was inactive.

For `C=C(C)C(=O)OCCC(F)(F)C(F)(F)C(F)(F)C(F)(F)C(F)(F)C(F)(F)F`, the outcome was inactive.

Consider `CCCCCCCCOC(=O)CCCCCCCCC(=O)OCCCCCCCC`, for which the outcome was inactive.

For the compound `N#C[C@@H]1CC(F)(F)CN1C(=O)CNC1CC2CCC(C1)N2c1ncccn1` (stereo not given in full), the result was inactive.

As to `C[C@@H]1C[C@H]2[C@@H]3CCC4=CC(=O)C=C[C@]4(C)[C@@]3(F)[C@@H](O)C[C@]2(C)[C@@]1(O)C(=O)COP(=O)(O)O`, the outcome was inactive.

Regarding `CCCCC(CC)COC(=O)CCCCC(=O)OCc1ccccc1` (stereo not given), the outcome was inactive.

As a reminder, the AC50 is the midpoint of the concentration-response curve, whichever way the signal moves.
